# Assay results: PubChem BioAssay (NCATS)
# “And” between values parts separate entries of the source, which are not always exact repeats. Identical values can stand only once. Values without a mark were called inactive. Results filed as inconclusive are left out. Where a call stands in place of a potency, no number is given. The source made the active and inactive calls. Unless noted, the call rests on the fitted dose curve.
# Key:
# [1] = biological target: Ubiquitin carboxyl-terminal hydrolase 1 (Homo sapiens) (UniProt O94782); test: Inhibitors of USP1/UAF1: Pilot qHTS (AID 504865; active means well fitted inhibition curve with a large enough effect;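 further: rhodamine fluorescence freed from ubiquitin-rhodamine substrate followed over time; top concentration of the series differs between compounds; nearly all actives have a fitted effect of over 35% in size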)
# Summary of the method: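 1nM USP1/UAF1 + cpd, 15 min RT; start w/ Ub-Rho 150nM final; kinetic FL 480/540 nm, 6 reads q60 s. Buffer 50mM HEPES pH 7.8, 0.5mM EDTA, 1mM TCEP, 0.01% Tween-20, 0.1 mg/ml BSA.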
# [2] = biological target: Estrogen receptor (Homo sapiens) (UniProt P03372); test: qHTS assay for small molecule antagonists of estrogen receptor alpha signaling (AID 588513; active means well fitted curve in the direction sought with a large enough effect in the signal ratio, with a control signal flat, not every such curve was filed as active; the % refers to the signal ratio)
# Summary of the method: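 Beta-lactamase reporter, antagonist mode, HEK 293 GripTite cells; 0.5nM E2 stimulus, 18 h, 37 C; CCF4 dye 2 h RT; fluorescence. IC50 and efficacy from Hill fits, normalized to E2 and DMSO.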
# [3] = biological target: Estrogen receptor (Homo sapiens) (UniProt P03372); test: qHTS assay for small molecule agonists of estrogen receptor alpha signaling (AID 588514); further: nearly all actives have a fitted effect of over 70% in size; further: potency means the concentration at half of the fitted maximal effect
# Summary of the method: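 ER-alpha-UAS-bla GripTite HEK 293 cells in medium with 2% charcoal/dextran-treated FBS were treated with compound titrations at 37 C for 18 hrs; beta-lactamase reporter read by CCF4 fluorescence after 2 hrs at RT.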
# [4] = biological target: DNA dC->dU-editing enzyme APOBEC-3G (Homo sapiens) (UniProt Q9HC16); test: qHTS for inhibitors of Vif-A3G interactions: Validation (AID 588379; active means well fitted inhibition curve with a large enough effect)
# Summary of the method: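 HeLa cells stably expressing Vif and A3G-eYFP, 700 cells/well, incubated overnight at 37 deg C, then exposed to compound overnight at 37 deg C. Inhibition of Vif-mediated degradation read as increased yellow fluorescence (Ex 488/Em 500-530) by laser-scanning cytometry.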
# [5] = biological target: Bile acid receptor (Homo sapiens) (UniProt Q96RI1); test: qHTS assay for small molecule agonists of farnesoid X receptor signaling (AID 588527); details: HEK293T FXR-UAS-bla, beta-lactamase ratio, 16 h; hits give high values; further: series mostly up to about 77 µM
# Summary of the method: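 Quantitative HTS used FXR-UAS-bla HEK293T cells with 16 h compound incubation at 37 C. EC50 values came from concentration-response curves normalized to chenodeoxycholic acid.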
# [6] = biological target: Glucocorticoid receptor (Homo sapiens) (UniProt P04150); test: qHTS assay for small molecule agonists of glucocorticoid receptor signaling (AID 588532; active means well fitted curve in the direction sought with a large enough effect in the signal ratio, with a control signal flat; the % refers to the signal ratio); details: HeLa MMTV-bla, beta-lactamase ratio, agonist, 18 h; hits give high values; percent of dexamethasone control, DMSO zero
# Summary of the method: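 HeLa GRE-bla reporter cells; 18 h compound exposure at 37 C; 2 h CCF4 loading at room temperature; fluorescence at 460 and 530 nm; EC50 by Hill equation.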
# [7] = biological target: Glucocorticoid receptor (Homo sapiens) (UniProt P04150); test: qHTS assay for small molecule antagonists of glucocorticoid receptor signaling (AID 588533; active means well fitted inhibition curve with a large enough effect in the signal ratio, with a control signal flat, not every such curve was filed as active; the % refers to the signal ratio;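 further: cells stimulated with 2 nM dexamethasone as agonist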; further: potency means the concentration at half of the fitted maximal effect)
# Summary of the method: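 Antagonist-mode qHTS: compound titrations added to GRE-bla HeLa cells, then dexamethasone 2 nM final; 18 h, 37 C. CCF4 FRET fluorescence normalized to dexamethasone and DMSO; IC50 from Hill fit.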
# [8] = biological target: Bile acid receptor (Homo sapiens) (UniProt Q96RI1); test: qHTS assay for small molecule antagonists of farnesoid X receptor signaling (AID 588526); further: potency means the concentration at half of the fitted maximal effect
# Summary of the method: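 Antagonist mode: titrated compounds tested against chenodeoxycholic acid stimulation (normalized to 50 uM CDCA and DMSO) in GeneBLAzer HEK293T cells for 16 h. Beta-lactamase read by CCF4 fluorescence; IC50 from Hill fits.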
# [9] = biological target: Androgen receptor (Homo sapiens) (UniProt P10275); test: qHTS assay for small molecule agonists of androgen receptor signaling (AID 588515; active means well fitted curve in the direction sought with a large enough effect in the signal ratio, with a control signal flat; the % refers to the signal ratio); details: AR-UAS-bla HEK293, beta-lactamase ratio, agonist 16 h; hits give high values
# Summary of the method: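 EC50 and efficacy came from Hill fits of titrations (up to 92 uM) normalized to 30 nM R1881 as 100% and DMSO as 0%. Compound exposure was 16 h at 37 C on AR-UAS-bla HEK293 cells, with a 405/460/530 nm CCF4 fluorescence read.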
# [10] = biological target: Androgen receptor (Homo sapiens) (UniProt P10275); test: qHTS assay for small molecule antagonists of androgen receptor signaling (AID 588516; active means well fitted curve in the direction sought with a large enough effect in the signal ratio, with a control signal flat, not every such curve was filed as active; the % refers to the signal ratio)
# Summary of the method: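 HEK293 AR-UAS-bla cells, 10% dialyzed FBS medium; cpd titration + R1881 10 nM final, 16 h 37 C; CCF4 2 h RT; FRET ratio; IC50/efficacy via Hill fit.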
# Chain of Androgen receptor (Homo sapiens) (P10275 whole entry, looked up): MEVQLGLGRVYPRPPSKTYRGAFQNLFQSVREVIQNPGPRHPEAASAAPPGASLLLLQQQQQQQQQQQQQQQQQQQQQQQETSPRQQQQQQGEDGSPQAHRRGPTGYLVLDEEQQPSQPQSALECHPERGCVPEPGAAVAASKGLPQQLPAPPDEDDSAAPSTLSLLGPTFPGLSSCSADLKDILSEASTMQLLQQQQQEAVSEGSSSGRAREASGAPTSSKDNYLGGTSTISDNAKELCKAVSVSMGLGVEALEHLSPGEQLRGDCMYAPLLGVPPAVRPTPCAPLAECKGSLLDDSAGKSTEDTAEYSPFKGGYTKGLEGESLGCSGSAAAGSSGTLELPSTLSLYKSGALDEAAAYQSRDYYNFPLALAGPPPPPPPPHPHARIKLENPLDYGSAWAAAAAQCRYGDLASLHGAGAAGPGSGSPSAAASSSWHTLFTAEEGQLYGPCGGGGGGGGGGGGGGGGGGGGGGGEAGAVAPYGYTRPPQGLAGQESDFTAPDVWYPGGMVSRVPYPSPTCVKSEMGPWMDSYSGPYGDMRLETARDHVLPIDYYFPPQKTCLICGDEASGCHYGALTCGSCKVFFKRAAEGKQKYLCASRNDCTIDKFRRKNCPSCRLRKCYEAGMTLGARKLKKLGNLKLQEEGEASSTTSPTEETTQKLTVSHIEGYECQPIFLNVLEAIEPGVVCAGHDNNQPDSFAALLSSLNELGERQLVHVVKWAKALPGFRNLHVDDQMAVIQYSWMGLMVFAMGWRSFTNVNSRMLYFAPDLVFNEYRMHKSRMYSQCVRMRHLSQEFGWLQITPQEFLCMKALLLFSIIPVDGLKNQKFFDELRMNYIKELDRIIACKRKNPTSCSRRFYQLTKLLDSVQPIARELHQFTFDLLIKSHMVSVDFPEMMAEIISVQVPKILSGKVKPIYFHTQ
# Chain of Bile acid receptor (Homo sapiens) (Q96RI1 whole entry, looked up): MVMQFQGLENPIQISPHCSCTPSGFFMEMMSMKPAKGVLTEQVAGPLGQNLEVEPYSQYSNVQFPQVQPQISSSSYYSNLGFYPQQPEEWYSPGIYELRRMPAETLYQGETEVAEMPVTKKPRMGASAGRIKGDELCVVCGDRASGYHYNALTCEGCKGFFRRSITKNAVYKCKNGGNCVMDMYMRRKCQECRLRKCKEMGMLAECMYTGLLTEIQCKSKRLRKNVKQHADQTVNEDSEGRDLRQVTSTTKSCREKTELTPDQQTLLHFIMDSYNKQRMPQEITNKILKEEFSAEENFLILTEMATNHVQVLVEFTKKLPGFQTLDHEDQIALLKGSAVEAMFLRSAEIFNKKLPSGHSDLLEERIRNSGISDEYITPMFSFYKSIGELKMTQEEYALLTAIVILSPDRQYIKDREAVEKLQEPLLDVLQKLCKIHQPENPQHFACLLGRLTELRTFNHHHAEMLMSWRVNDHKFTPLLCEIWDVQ
# Chain of Ubiquitin carboxyl-terminal hydrolase 1 (Homo sapiens) (O94782 whole entry, looked up): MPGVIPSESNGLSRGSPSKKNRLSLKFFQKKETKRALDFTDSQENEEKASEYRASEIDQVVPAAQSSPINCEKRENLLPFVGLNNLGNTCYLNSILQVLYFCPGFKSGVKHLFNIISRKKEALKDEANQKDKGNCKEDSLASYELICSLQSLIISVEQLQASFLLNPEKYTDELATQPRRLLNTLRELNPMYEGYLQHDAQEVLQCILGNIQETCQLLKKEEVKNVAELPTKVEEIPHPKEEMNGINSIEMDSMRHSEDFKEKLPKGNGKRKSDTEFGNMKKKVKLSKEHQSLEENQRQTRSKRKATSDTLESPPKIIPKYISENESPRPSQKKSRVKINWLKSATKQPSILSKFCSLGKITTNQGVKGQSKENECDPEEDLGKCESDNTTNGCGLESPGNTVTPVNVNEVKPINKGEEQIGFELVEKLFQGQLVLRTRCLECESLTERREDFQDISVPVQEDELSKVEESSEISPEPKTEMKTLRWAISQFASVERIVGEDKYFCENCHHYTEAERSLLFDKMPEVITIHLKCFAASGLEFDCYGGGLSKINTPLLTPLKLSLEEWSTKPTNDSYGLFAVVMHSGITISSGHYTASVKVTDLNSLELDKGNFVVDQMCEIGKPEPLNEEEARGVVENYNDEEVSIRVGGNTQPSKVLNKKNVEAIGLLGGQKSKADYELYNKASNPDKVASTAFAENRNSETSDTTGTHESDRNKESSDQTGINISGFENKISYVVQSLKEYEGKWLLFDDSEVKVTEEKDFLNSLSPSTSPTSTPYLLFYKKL
# Chain of Estrogen receptor (Homo sapiens) (P03372 whole entry, looked up): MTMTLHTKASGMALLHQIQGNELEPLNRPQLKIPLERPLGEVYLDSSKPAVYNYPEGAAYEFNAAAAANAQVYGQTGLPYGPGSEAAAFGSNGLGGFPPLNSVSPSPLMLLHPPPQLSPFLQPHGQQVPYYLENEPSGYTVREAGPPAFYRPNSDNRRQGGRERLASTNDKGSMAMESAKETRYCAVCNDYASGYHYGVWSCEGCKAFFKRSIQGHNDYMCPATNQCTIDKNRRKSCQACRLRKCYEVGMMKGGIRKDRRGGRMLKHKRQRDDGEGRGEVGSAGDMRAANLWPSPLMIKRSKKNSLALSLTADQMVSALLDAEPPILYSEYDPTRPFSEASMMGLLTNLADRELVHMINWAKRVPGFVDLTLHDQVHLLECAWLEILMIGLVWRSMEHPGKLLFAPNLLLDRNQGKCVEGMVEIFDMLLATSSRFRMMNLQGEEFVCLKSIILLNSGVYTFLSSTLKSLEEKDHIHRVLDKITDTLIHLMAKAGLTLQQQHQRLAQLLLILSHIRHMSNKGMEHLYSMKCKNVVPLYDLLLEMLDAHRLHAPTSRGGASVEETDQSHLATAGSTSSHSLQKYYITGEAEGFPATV
# Chain of DNA dC->dU-editing enzyme APOBEC-3G (Homo sapiens) (Q9HC16 whole entry, looked up): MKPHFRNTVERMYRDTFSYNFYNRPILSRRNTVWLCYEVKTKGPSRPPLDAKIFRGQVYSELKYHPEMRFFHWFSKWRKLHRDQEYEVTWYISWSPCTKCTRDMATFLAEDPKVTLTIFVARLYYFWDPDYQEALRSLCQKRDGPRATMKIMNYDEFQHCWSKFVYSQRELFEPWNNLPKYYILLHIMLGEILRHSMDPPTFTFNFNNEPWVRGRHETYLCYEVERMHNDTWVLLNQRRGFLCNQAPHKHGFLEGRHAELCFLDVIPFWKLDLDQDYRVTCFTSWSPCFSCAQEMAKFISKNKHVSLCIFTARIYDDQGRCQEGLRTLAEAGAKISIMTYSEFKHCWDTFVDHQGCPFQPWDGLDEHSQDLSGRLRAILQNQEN
# Chain of Glucocorticoid receptor (Homo sapiens) (P04150 whole entry, looked up): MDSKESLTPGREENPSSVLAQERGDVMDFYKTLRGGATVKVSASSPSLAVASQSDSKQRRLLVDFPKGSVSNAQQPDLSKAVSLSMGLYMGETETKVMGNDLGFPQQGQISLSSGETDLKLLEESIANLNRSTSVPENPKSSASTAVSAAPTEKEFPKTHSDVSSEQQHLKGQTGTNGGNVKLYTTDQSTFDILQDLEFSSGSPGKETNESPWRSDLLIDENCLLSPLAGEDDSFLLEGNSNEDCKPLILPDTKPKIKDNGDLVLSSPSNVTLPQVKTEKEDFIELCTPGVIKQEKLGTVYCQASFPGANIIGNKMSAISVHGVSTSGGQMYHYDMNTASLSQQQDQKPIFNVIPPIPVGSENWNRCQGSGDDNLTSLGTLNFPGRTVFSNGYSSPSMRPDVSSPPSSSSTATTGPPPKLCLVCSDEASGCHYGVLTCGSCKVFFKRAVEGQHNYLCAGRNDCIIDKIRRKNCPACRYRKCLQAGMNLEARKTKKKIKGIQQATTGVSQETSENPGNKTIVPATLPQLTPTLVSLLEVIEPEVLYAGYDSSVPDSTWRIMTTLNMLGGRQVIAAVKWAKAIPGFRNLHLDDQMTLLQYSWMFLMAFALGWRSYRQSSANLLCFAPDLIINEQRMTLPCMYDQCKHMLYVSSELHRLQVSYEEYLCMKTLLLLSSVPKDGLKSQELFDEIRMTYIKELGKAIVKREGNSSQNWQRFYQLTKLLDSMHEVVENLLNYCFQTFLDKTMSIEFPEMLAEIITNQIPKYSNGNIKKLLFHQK
smiles,measurement,setting,value
CN(C)CCc1ccc(O)cc1,Potency,[1],inactive
CS(=O)c1ccc(-c2nc(-c3ccc(F)cc3)c(-c3ccncc3)[nH]2)cc1 (configuration not stated),Potency,[1],inactive
c1ccc2c(c1)Nc1ccccc1S2,outcome,[2],inactive
same,Potency,[3],inactive
CN(C)CCN(C)CCc1ccc(Cl)c(Cl)c1,Potency,[1],inactive
same,outcome,[4],inactive
CCC(C(N)=O)N1CCCC1=O (configuration not stated),Potency,[1],inactive
O=C(NC(O)C(Cl)(Cl)Cl)NC(O)C(Cl)(Cl)Cl (configuration not stated),Potency,[1],inactive
COC1=CC(=O)C[C@@H](C)[C@]12Oc1c(Cl)c(OC)cc(OC)c1C2=O,activation,[5],0.423%
CCOP(=S)(OCC)Oc1cc(C)nc(C(C)C)n1,activation,[6],-2.71%
same,Potency,[7],inactive
Cc1ccnc2c1NC(=O)c1cccnc1N2C1CC1,activation,[5],5.2%
Oc1cc(Cl)ccc1Oc1ccc(Cl)cc1Cl,Potency,[1],inactive
same,activation,[6],-14.4%
C[C@]12CCC(=O)C(O)=C1CC[C@@H]1[C@@H]2CC[C@]2(C)C(=O)CC[C@@H]12,outcome,[2],inactive
same,activation,[6],2.34%
same,Potency,[7],inactive
CN(C)/N=N/c1nc[nH]c1C(N)=O,activation,[5],-3.3%
CCCCOCCOCCOCc1cc2c(cc1CCC)OCO2,activation,[5],1.08% and -5.21%
NP(N)(=O)NC(=O)c1ccc(F)cc1,Potency,[1],inactive
same,outcome,[4],inactive
C#CCN(C)[C@H](C)Cc1ccccc1,Potency,[1],inactive
same,outcome,[4],inactive
COC1(CS(=O)c2ccccc2)CCN(CCc2c[nH]c3ccc(F)cc23)CC1 (configuration not stated),Potency,[1],inactive
same,outcome,[4],inactive
OCCOc1ccccc1,Potency,[1],inactive
same,outcome,[2],inactive
same,Potency,[3],inactive
same,Potency,[8],inactive
same,activation,[5],0.0237% and -6.3% and -0.639%
same,activation,[6],0.307% and -9.57% and -3.52%
same,Potency,[7],inactive
CC[C@H](C)C(=O)O[C@H]1C[C@@H](C)C=C2C=C[C@H](C)[C@H](CC[C@@H]3C[C@@H](O)CC(=O)O3)[C@H]21,activation,[5],-3.65%
Oc1ccc(Cl)cc1Cc1ccccc1,activation,[9],-12.3%
same,outcome,[10],inactive
same,activation,[6],-0.163% and -0.754%
same,Potency,[7],inactive
C[C@]12C/C(=C/O)C(=O)C[C@@H]1CC[C@@H]1[C@@H]2CC[C@@]2(C)[C@H]1CC[C@]2(C)O,Potency,[1],inactive
same,Potency,[3],562 nM (active)
same,activation,[5],1.58%
same,activation,[6],-7.95%
Cc1ccc(C)c(OCCCC(C)(C)C(=O)O)c1,activation,[5],-2.62% and -0.135%
C#C[C@]1(O)CC[C@H]2[C@@H]3CCC4=Cc5oncc5C[C@]4(C)[C@H]3CC[C@@]21C,activation,[5],-1.05%
CCCN(CCC)S(=O)(=O)c1ccc(C(=O)O)cc1,activation,[5],-0.735% and 0.243%
NC(=Nc1ccccc1)Nc1ccccc1,outcome,[2],inactive
same,activation,[5],-1.85% and 0.0042%
same,activation,[6],-8.4%
C[C@H]1O[C@@H](O[C@H]2[C@@H](O)C[C@H](O[C@H]3[C@@H](O)C[C@H](O[C@H]4CC[C@@]5(C)[C@H](CC[C@@H]6[C@@H]5CC[C@]5(C)[C@@H](C7=CC(=O)OC7)CC[C@]65O)C4)O[C@@H]3C)O[C@@H]2C)C[C@H](O)[C@@H]1O,activation,[5],-2.75%
same,activation,[6],-14.2%
same,Potency,[7],355 nM (active)
Clc1ccc(COC(Cn2ccnc2)c2ccc(Cl)cc2Cl)cc1 (configuration not stated),Potency,[3],inactive
same,activation,[5],9.99%
same,activation,[6],9.41%
N[C@@H](Cc1ccc(N(CCCl)CCCl)cc1)C(=O)O,Potency,[8],39800 nM (active)
same,activation,[5],0.124%
same,activation,[6],7.11% and 5.34%
same,Potency,[7],inactive
Oc1cccc2cccnc12,Potency,[1],inactive
same,activation,[5],-3.45% and -4.35%
COc1cc([C@@H]2c3cc4c(cc3[C@H](O)[C@H]3COC(=O)[C@H]23)OCO4)cc(OC)c1OC,Potency,[1],inactive
CC(C)(C)CC(C)(C)c1ccc(O)cc1,activation,[9],2.26%
same,outcome,[10],inactive
same,Potency,[8],inactive
same,activation,[5],3.19%
same,activation,[6],4.7%
O=c1oc2ccccc2c(O)c1C(CC(O)c1ccc(-c2ccc(Br)cc2)cc1)c1ccccc1 (configuration not stated),activation,[5],-8.03%
CC1NCCOC1c1ccccc1 (configuration not stated),Potency,[1],inactive
